Residue numbers refer to the chain shown, from its start.

One test has as its target T1, SALL4 ZFC4 WT (HT-SELEX) (Mus musculus, UniProt Q8BX22 870-940).
T1 sequence: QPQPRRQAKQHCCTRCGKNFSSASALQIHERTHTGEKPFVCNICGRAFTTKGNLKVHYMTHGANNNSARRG
Nature of the test: HT-SELEX; high values mean tight binding. Particulars: protein: recombinant; vector His6-GST; dsDNA, one strand shown. In outline:
(§1)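 Purified recombinant mouse SALL4 zinc finger cluster 4 (residues 870–940, 1 µg) and library DNA (1.5 µg first cycle, 200 ng later) were incubated for 10 min at room temperature in 100 µl of 10 mM Tris–HCl pH 7.5, 50 mM NaCl, poly(dI-dC) and DTT. After Ni2+ bead capture and up to 6 triplicate cycles of selection, DNA was MiSeq-sequenced and scanned for 6-mers. Binding signal is the fold change in each canonical k-mer's read fraction relative to the initial random library.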
Regarding ACTATG, the binding signal is 1.34 ± 0.073 fold-change vs cycle 0.
Consider GGAATA, for which the binding signal turned out to be 1.41 ± 0.0746 fold-change vs cycle 0.
As for ATTCTC, the binding signal turned out to be 1.41 ± 0.062 fold-change vs cycle 0.
On the same count and under the same terms, then ATACGA, with 1.26 ± 0.0299 fold-change vs cycle 0; and CTCTTA, with 1.46 ± 0.0534 fold-change vs cycle 0.
The same measure, in the same setting: next, GAACTA: 1.37 ± 0.088 fold-change vs cycle 0; CAATAG: 1.21 ± 0.0269 fold-change vs cycle 0.
On the same count and under the same terms, next, ACGAAT: 1.18 ± 0.0691 fold-change vs cycle 0; AGAATA: 2.17 ± 0.0586 fold-change vs cycle 0.
Consider GGTATA, for which the binding signal came out at 1.3 ± 0.0598 fold-change vs cycle 0.
Still for that read-out and setting: then GTGTTA, with 1.31 ± 0.0667 fold-change vs cycle 0; and TCGTAA, with 1.21 ± 0.0956 fold-change vs cycle 0; and ATGATG, with 1.43 ± 0.0727 fold-change vs cycle 0.
The same measure, in the same setting: then GAAGTA, with 1.43 ± 0.0516 fold-change vs cycle 0.
With GCATTA, the binding signal turned out to be 1.15 ± 0.025 fold-change vs cycle 0.
Take ACCATA: the binding signal turned out to be 1.42 ± 0.0615 fold-change vs cycle 0.

The target in a further test is T2, SALL4 ZFC4 R900W (HT-SELEX) (Mus musculus, UniProt Q8BX22 870-940, R900W).
T2 sequence: T1 sequence with R31W
Nature of the test: HT-SELEX; high values mean tight binding. Particulars: protein: recombinant; vector His6-GST; dsDNA, one strand shown. In outline: as §1
As for ACCAAT, the binding signal is 1.33 ± 0.0357 fold-change vs cycle 0.
On the same count and under the same terms, then ACGAAA, with 1.12 ± 0.0308 fold-change vs cycle 0.
On the same count and under the same terms, then TAAGAA, with 2.2 ± 0.155 fold-change vs cycle 0; and ATTGTG, with 1.18 ± 0.0444 fold-change vs cycle 0; and CTCAAA, with 1.2 ± 0.0701 fold-change vs cycle 0.
In the case of AAACCT, the binding signal came to 1.34 ± 0.0189 fold-change vs cycle 0.
In the case of ATGCAA, the binding signal is 1.18 ± 0.0732 fold-change vs cycle 0.
Turning to ATCCTG, the binding signal was determined as 1.02 ± 0.0483 fold-change vs cycle 0.
As to ATACCA, the binding signal was 1.39 ± 0.0221 fold-change vs cycle 0.
Same read-out and setting: then AATACG, with 1.11 ± 0.0569 fold-change vs cycle 0.
With CATAGA, the binding signal worked out at 1.37 ± 0.0567 fold-change vs cycle 0.
GAGAGA: the binding signal worked out at 1.06 ± 0.0438 fold-change vs cycle 0.
On to ACTCCA, for which the binding signal came out at 1.03 ± 0.0645 fold-change vs cycle 0.
Still for that read-out and setting: next, CAGATA: 1.33 ± 0.0549 fold-change vs cycle 0; CATCTC: 1.01 ± 0.0376 fold-change vs cycle 0.
With ACAAAC, the binding signal was determined as 1.23 ± 0.0488 fold-change vs cycle 0.
Same read-out and setting: then ACTGAG, with 1.01 ± 0.0326 fold-change vs cycle 0.

Source of the values: PMC9838217, “Structure of SALL4 zinc finger domain reveals link between AT-rich DNA binding and Okihiro syndrome”.
